Compound activity (PubChem BioAssay)
FMDV inh: High Throughput Screening for Foot and Mouth Disease Virus Antivirals. FMDV antiviral cell-based qHTS. Potency, µM (titrated, usually from 57.9 µM), for inactives: top-dose activity change, negative = inhibition, actives largely listed as inhibitors. actives 1.2% (n = 410,000). AID 1159524, 2015; calls by dose curve; tested in HEK293T cells; note: read-out not given here; potency is the fitted concentration of half-maximal effect; nearly all actives have a fitted effect of over 45% in size
HCV inh: qHTS Assay for Inhibitors of Hepatitis C Virus (HCV). Potency, µM (top dose mostly 41.8 µM), for the others: top-dose activity change, negative = inhibition, usual class: inhibitors. Huh7.5.1 HCVcc-Cre infection, luciferase reporter, 44 h. AID 651820, 2012. actives 3.4% (n = 340,000); active = well fitted inhibition curve with a large enough effect; inconclusive = small, poorly fitted or top-dose-only effect, or another doubt; inactive = no such curve, though single readings can be large or run the other way; note: potency is the fitted concentration of half-maximal effect
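Cells (1,000/well) were plated 4 h before compound, then infected with HCVcc-Cre virus (~0.5 moi). After 44 h further culture, infection was read as luciferase luminescence following a 15 min substrate incubation at room temperature.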
Lassa entry inh: qHTS for Inhibitors of binding or entry into cells for Lassa Virus. AID 540256, 2011. Lassa virus pseudotype entry inhibition, cell reporter. actives 1.2% (n = 300,000). Potency, µM (series often up to 37.9 µM), without a hit: top-dose activity change, negative = inhibition, actives largely listed as inhibitors; calls by dose curve; tested in HEK293 cells; note: potency is the fitted concentration of half-maximal effect; nearly all actives have a fitted effect of over 50% in size
HCMV antiviral: qHTS Assay for inhibitors of the human cytomegalovirus (HCMV) | HFF cells, HCMV-luciferase reporter, 72 h; stronger effect = lower value | activity change, negative = inhibition, % at 57.5 µM | actives 4.5% (n = 410,000) | AID 1259415, 2018; in the data active = activity change below about -60%; inconclusive = no clear call, values can overlap the other calls; inactive = above about -39%
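After 16 h attachment at 37C, HFF cells received test compound and HCMV-luciferase (1 PFU/cell); reporter luminescence read 72 h later, data normalized against buffer-only and known inhibitor Salinomycin.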
Marburg entry inh: qHTS for inhibitors of binding or entry into cells for Marburg Virus; Marburg virus pseudotyped entry inhibition, cell reporter; actives 1.8% (n = 300,000); Potency, µM (doses to about 37.8 µM), without a hit: at the top dose activity change, negative = inhibition, most hits filed as inhibitors; calls by dose curve; tested in HEK293 cells; note: potency is the fitted concentration of half-maximal effect
The depositor's hits bear a star; u = inconclusive; x = no result given; ! = not active in a repeat; [ ] = dose if it differs, or a comment. Only some compounds are listed: those with a hit (about 7.9% of all), similar ones and a draw of the others. % is set by controls: 0 for no effect and ±100 for the full control effect.

SMILES | FMDV inh | HCV inh | Lassa entry inh | HCMV antiviral | Marburg entry inh
COc1ccc2c3c(n(C)c2c1)[C@H](CO)N(Cc1nccs1)CC31CCN(C(=O)CN(C)C)CC1 | x | x | x | 13 | x
Cc1ccc(NC(=O)c2c(C(F)(F)F)nn(C)c2SCc2cccc(C(F)(F)F)c2)cc1C | -27% | u | u | -88* | u
CCC(NC(=O)c1[nH]c(C)c(C(C)=O)c1C)c1ccc(Br)cc1 (configuration not stated) | -29% | u | u | 3 | 8.9µM*
COc1ccc(C(=O)CCc2ccccc2)cc1 | 52% | 11µM* | x | u | x
CCOC(=O)c1cccc(NC(=O)COc2ccc([N+](=O)[O-])cc2)c1 | x | u | 5% | 21 | -15%
CCN(C(=O)Cn1cc(S(=O)(=O)Cc2ccccc2Cl)c2ccccc21)c1ccccc1 | -21% | x | -28%[46.1 µM] | 0 | x
CC(=O)Nc1sc(N/N=C/c2ccccc2F)nc1-c1ccc(C)cc1 | 74% | 13µM* | x | -1 | -9%
Cc1cccc(-n2ncc3c(N4CCOCC4)ncnc32)c1 | -77% | -17% | 1.6µM* | 30 | 3.7µM*
O=C(NCCc1ccc(Cl)cc1)c1cnc2sc(N3CCCCC3)nn2c1=O | -29% | x | u | 10 | x
Cc1[nH]nc2c1C(c1cn[nH]c1-c1ccc(F)cc1)C(C#N)=C(N)O2 (configuration not stated) | 22µM* | -7% | -28% | 11 | 0%[46.1 µM]
COc1ccccc1/C=C1\C(=O)NC(=S)N(c2ccccc2)C1=O | -1% | 7% | x | 42 | x
COc1cc(OC)cc(C2=Cc3ccc(OC)cc3C(CC(C)=O)N2c2ccc(-c3cccs3)cc2)c1 (configuration not stated) | -19% | x | x | -83* | x
CC1=C(CC(=O)c2ccccc2)C(=O)c2ccccc2C1=O | u | u | -14% | -99* | u
C=CCN1C(=O)C2(CC(C)=C[C@@H](C)O2)c2c(Br)cccc21 (some centres not stated) | x | x | x | x | 26%[14.2 µM]
CCOc1ccc(NC(=O)CSc2nc3c(c(=O)[nH]2)CCCC3)cc1 | -10% | x | -15%[46.1 µM] | -2 | -13%[46.1 µM]
COCC=CC1=CC2=CC(=O)C(C)(OC(=O)c3cnc4ccccc4n3)C(=O)C2=CN1CC1CC1 (configuration not stated) | x | x | x | x | 58%[14.2 µM]
Cc1cc(C)c2c(=O)cc(C(=O)Nc3ccc(S(=O)(=O)Nc4onc(C)c4C)cc3)oc2c1 | -13% | x | 35%[46.1 µM] | -29 | 2%[46.1 µM]
COc1ccc(NC(=O)CCc2nc(C3=CCN(Cc4cccc(Cl)c4)CC3)no2)cc1OC | 32µM* | x | -27%[46.1 µM] | -18 | x
CCOc1ccccc1Nc1cc(C)nc2ccccc12 | -19% | x | x | -62* | x
Cn1c(-c2ccccc2)c(C=O)c2ccccc21 | 9% | u | x | -12 | x
Cn1c(O)c(/C=C2\C=c3ccccc3=NC2=O)c(=O)n(C)c1=O | -14% | 14% | x | 0 | x
Cc1cc(NC(=O)C2CCN(S(=O)(=O)c3c(C)noc3C)CC2)ccc1Br | u | -9% | 4%[46.1 µM] | -61*! | 18%[46.1 µM]
Cc1cc(C(=O)Nc2ccccc2-c2nc(CNC(=O)c3cc4ccccc4cn3)c(C)o2)c(C)o1 | 0% | x | x | x | x
O=C1[C@@H]2[C@@H]3C[C@@H]([C@H]4ON=C(c5ccc(OCc6ccccc6)cc5)[C@@H]34)[C@@H]2C(=O)N1c1ccc2c(c1)OCO2 | -9% | -21% | -15% | 13 | 4.5µM*
Cc1ccc(NC(=O)CSc2ncnc3ccccc23)cc1S(=O)(=O)N1CCCCC1 | 16µM* | u | u | -17 | u
SMILES | FMDV inh | HCV inh | Lassa entry inh | HCMV antiviral | Marburg entry inh
Cc1cc2c(cc1C)C(c1cccc([N+](=O)[O-])c1)CC(=O)N2 (configuration not stated) | -27% | u | u | 4 | 4.5µM*
CC1(C)Cc2c(sc(NC(=O)c3ccc(C(=O)c4ccccc4)cc3)c2C(N)=O)C(C)(C)N1 | -29% | u | u | -100* | u
O=C(Cc1ccc(Br)cc1)Nc1cccc(-c2cn3c(n2)SCC3)c1 | u | u | u | -71* | u
O=[N+]([O-])c1c(NCc2ccccc2)cc(N2CCc3ccccc3C2)c2nonc12 | -17% | 1.4µM* | -2% | u | u
CCOC(=O)CC1(C)c2nc(NC(C)=O)sc2Cc2sc(NC(C)=O)nc21 | 22% | x | x | -97* | x
CCOC(=O)c1c(-c2ccc(C)o2)csc1NC(=O)CN1CCC(C(N)=O)CC1 | u | 4.5µM* | -21% | -3 | -13%[46.1 µM]
Nc1ccn(CC(=O)NCCCc2ccccc2)c(=O)n1 | -2% | -9% | x | -81* | x
O=C(C1CCCN(c2ncnc3c2nc2n3CCCCC2)C1)N1CCN(c2ccc(F)cc2)CC1 (configuration not stated) | u | 11µM* | u | -15 | u
Fc1ccccc1Nc1nc(NCc2ccco2)nc(N2CCOCC2)n1 | -20% | 35µM* | 0% | 16 | u
CN(C)c1ccc(-c2cncnc2NCCc2cnc[nH]2)cc1 | -20% | x | x | x | x
Cc1ccc(CN(C(=O)COc2cc(C)c(Cl)c(C)c2)c2ccccn2)o1 | -9% | x | 4%[46.1 µM] | 4 | -2%[46.1 µM]
CCOC(=O)c1c(CSc2ccc(C)cc2)n(C)c2cc(Br)c(O)c(CN(C)C)c12 | u | u | x | -63* | x
COC(=O)c1cc(OC)c(OC)cc1NC(=O)Nc1ccc(OC)cc1 | -3% | 6% | 6% | -17 | u
Brc1ccc2ncnc(Nc3ccc(N4CCOCC4)cc3)c2c1 | u | u | u | -82* | u
Cc1ccc(OCC(=O)N2N=C(C(F)(F)F)CC2(O)C(C)(C)C)cc1C (configuration not stated) | u | -25% | u | -91* | u
Fc1ccc(-c2nnc(-n3nnc4ccccc43)c3ccccc23)cc1 | 23% | -15% | 1% | u | 0%
O=C(O)c1cccc(-c2nnn(Cc3ccccc3Cl)n2)c1 | -25% | 17% | 8.2µM* | 117 | 6.3µM*
CCOC(=O)c1c(NC(=O)CNC2CCCCC2)sc(C)c1C | -16% | 10µM* | -20%[46.1 µM] | 10 | u
COc1ccc(NC(=O)c2oc3ccccc3c2NC(=O)c2cc(C)cc(C)c2)c(OC)c1 | 3% | x | 7%[46.1 µM] | 1 | -1%[46.1 µM]
CCCn1c(CC)nc([N+](=O)[O-])c1Sc1ncn[nH]1 | u | x | x | -32 | x
N#Cc1nc(Cc2ccccc2)oc1N1CCC(Cc2ccccc2)CC1 | -5% | -30% | 7.1µM* | 2 | -18%
COC(=O)C(N)Cc1ccc(O)c(O)c1 (configuration not stated) | 1% | -4% | 14% | 10 | 10%
